ChEMBL document CHEMBL4303097 (2020)
The full ranking holds about 1,500 compounds; the median of “Inhibition index” is about 0.17, and the highest 2% start at about 1.3. The entries come from a sample that favours the highest values as a whole.

Tested on: SARS-CoV-2
Test: Inhibition of cell viability relative to arbidol control (inhibition index > 1 indicates higher activity) measured by fluorescence (OD590nm) in Vero E6 cells infected with SARS-CoV-2 (strain BavPat1) at MOI 0.002 after 72hrs
Assay type: functional, Chlorocebus sabaeus, Vero C1008

Compound | Inhibition index
CC[N+](C)(C)Cc1ccccc1Br.Cc1ccc(S(=O)(=O)[O-])cc1 [BRETYLIUM TOSYLATE] | 0.2627
CC1(C)S[C@@H]2[C@H](NC(=O)C(C(=O)O)c3ccsc3)C(=O)N2[C@H]1C(=O)[O-].[Na+] (stereo not given in full) | 0.09416
C[C@]12CC[C@H](O)CC1=CC[C@@H]1[C@@H]2CC[C@]2(C)C(=O)CC[C@@H]12 [PRASTERONE] | 0.9295
C/C(=C(\CCOC(=O)c1ccccc1)SS/C(CCOC(=O)c1ccccc1)=C(\C)N(C=O)Cc1cnc(C)nc1N)N(C=O)Cc1cnc(C)nc1N | 1.055
COc1cc2nc(N3CCN(C(=O)C4CCCO4)CC3)nc(N)c2cc1OC.Cl (stereo not given) | -0.01131
N=C(N)c1ccc(OCCCCCOc2ccc(C(=N)N)cc2)cc1.O=S(=O)(O)CCO.O=S(=O)(O)CCO [PENTAMIDINE ISETHIONATE] | -0.04121
C=C1CC[C@@]2(O)[C@H]3Cc4ccc(O)c5c4[C@@]2(CCN3CC2CC2)[C@H]1O5.Cl [NALMEFENE HYDROCHLORIDE] | 1.653
Br.COc1ccc2c3c1O[C@H]1C[C@@H](O)C=C[C@@]31CCN(C)C2 [GALANTAMINE HYDROBROMIDE] | 0.03283
CO[C@@H]1[C@@H](O[C@@H]2O[C@H](C)[C@@H](O[C@H]3C[C@@](C)(O)[C@@H](OC(=O)CC(C)C)[C@H](C)O3)[C@H](N(C)C)[C@H]2O)[C@@H](CC=O)C[C@@H](C)[C@@H](O)/C=C/C=C/C[C@@H](C)OC(=O)C[C@H]1OC(C)=O [JOSAMYCIN] | 0.1589
CN(C)[C@@H]1C(O)=C(C(N)=O)C(=O)[C@@]2(O)C(O)=C3C(=O)c4c(O)ccc(Cl)c4[C@@](C)(O)[C@H]3C[C@@H]12.Cl [CHLORTETRACYCLINE HYDROCHLORIDE] | 0.03495
CC(C)(O/N=C(\C(=O)N[C@@H]1C(=O)N2C(C(=O)[O-])=C(C[n+]3ccccc3)CS[C@H]12)c1csc(N)n1)C(=O)O.O.O.O.O.O | 0.06868
COc1cc(C)c(/C=C/C(C)=C/C=C/C(C)=C/C(=O)O)c(C)c1C [ACITRETIN] | 0.2609
CC(=O)O[C@H]1C[C@@H]2CC[C@@H]3[C@H](CC[C@@]4(C)[C@H]3C[C@H]([N+]3(C)CCCCC3)[C@@H]4OC(C)=O)[C@@]2(C)C[C@@H]1[N+]1(C)CCCCC1.[Br-].[Br-] [PANCURONIUM BROMIDE] | 0.06422
CN(C)CCC=C1c2ccccc2C=Cc2ccccc21.Cl [CYCLOBENZAPRINE HYDROCHLORIDE] | 0.6333
CN1CCN2c3ccccc3Cc3ccccc3C2C1.Cl (stereo not given) [MIANSERIN HYDROCHLORIDE] | 0.175
Cl.O=C1CC2(CCCC2)CC(=O)N1CCCCN1CCN(c2ncccn2)CC1 [BUSPIRONE HYDROCHLORIDE] | 1.176
CCC1(c2cccc(O)c2)CCCCN(C)C1.Cl (stereo not given) [MEPTAZINOL HYDROCHLORIDE] | 1.137
CCCCC(=O)O[C@H]1CC[C@H]2[C@@H]3CCc4cc(O)ccc4[C@H]3CC[C@]12C [ESTRADIOL VALERATE] | -0.4279
Cc1nccn1CC1CCc2c(c3ccccc3n2C)C1=O.Cl (stereo not given) | 1.665
C[C@]12Cc3c[nH]nc3C[C@@H]1CC[C@@H]1[C@@H]2CC[C@@]2(C)[C@H]1CC[C@]2(C)O [STANOZOLOL] | 0.4173

Compound | Inhibition index
CC(=O)OCC(=O)[C@@]1(O)CC[C@H]2[C@@H]3CCC4=CC(=O)CC[C@]4(C)[C@H]3[C@@H](O)C[C@@]21C [HYDROCORTISONE ACETATE] | 0.145
C/C(=C(/CCO)SSCC1CCCO1)N(C=O)Cc1cnc(C)nc1N.Cl (stereo not given) | 1.385
N=C(N)NCCN1CCCCCCC1.N=C(N)NCCN1CCCCCCC1.O=S(=O)(O)O [GUANETHIDINE SULFATE] | 0.04902
O=C1O[C@H]([C@@H](O)CO)C(O)=C1O [ASCORBIC ACID] | 0.2513
C[C@H](O)[C@H](O)[C@H]1CNc2[nH]c(N)nc(=O)c2N1.Cl.Cl [SAPROPTERIN DIHYDROCHLORIDE] | 0.4022
CC(C)(C(=O)O)c1ccc(C(O)CCCN2CCC(C(O)(c3ccccc3)c3ccccc3)CC2)cc1.Cl (stereo not given) [FEXOFENADINE HYDROCHLORIDE] | 0.6767
CC(C)NCC(O)c1ccc2ccccc2c1.Cl (stereo not given) | 0.8858
COc1cccc2c1C(=O)c1c(O)c3c(c(O)c1C2=O)C[C@@](O)(C(=O)CO)C[C@@H]3O[C@H]1C[C@H](N)[C@H](O)[C@H](C)O1.Cl [DOXORUBICIN HYDROCHLORIDE] | -0.06911
CN(C)[C@@H]1C(O)=C(C(N)=O)C(=O)[C@@]2(O)C(O)=C3C(=O)c4c(O)cccc4[C@@](C)(O)[C@H]3C[C@@H]12.Cl [TETRACYCLINE HYDROCHLORIDE] | -0.0001993
Cl.Cl.NCCc1cc[nH]n1 | 0.03591
CN1CCN(CCCN2c3ccccc3Sc3ccc(C(F)(F)F)cc32)CC1.Cl.Cl [TRIFLUOPERAZINE HYDROCHLORIDE] | -0.1697
CN1C[C@H](CNC(=O)OCc2ccccc2)C[C@@H]2c3cccc4c3c(cn4C)C[C@H]21 [METERGOLINE] | -0.1165
CCOC(=O)C(C)(N)Cc1cc(I)c(Oc2cc(I)c(O)c(I)c2)c(I)c1.Cl (stereo not given) | 0.3664
C[C@]12CC[C@@H]3c4ccc(O)cc4C[C@@H](CCCCCCCCC[S+]([O-])CCCC(F)(F)C(F)(F)F)[C@H]3[C@@H]1CC[C@@H]2O (stereo not given in full) [FULVESTRANT] | 0.187
Cl.OC(c1cc(C(F)(F)F)nc2c(C(F)(F)F)cccc12)C1CCCCN1 (stereo not given) [MEFLOQUINE HYDROCHLORIDE] | -0.1263
CC(C)(C)NCC(O)c1ccc(O)c(CO)c1 (stereo not given) [ALBUTEROL] | 0.0995
CN(C)N=Nc1[nH]cnc1C(N)=O | -0.0106
CC[C@H]1OC(=O)[C@H](C)[C@@H](O[C@H]2C[C@@](C)(OC)[C@@H](O)[C@H](C)O2)[C@H](C)[C@@H](O[C@@H]2O[C@H](C)C[C@H](N(C)C)[C@H]2O)[C@](C)(O)C[C@@H](C)CN(C)[C@H](C)[C@@H](O)[C@]1(C)O [AZITHROMYCIN] | 1.487
C[C@]12CCC(=O)C=C1C=C[C@@H]1[C@@H]2CC[C@@]2(C)[C@H]1CC[C@@]2(O)CCC(=O)[O-].[K+] [CANRENOATE POTASSIUM] | 0.2042
Cc1cc(C2CCCCC2)n(O)c(=O)c1.NCCO [CICLOPIROX OLAMINE] | 0.2225

Compound | Inhibition index
CCCSS/C(CCO)=C(\C)N(C=O)Cc1cnc(C)nc1N | 0.2056
CC(=O)[N-]S(=O)(=O)c1ccc(N)cc1.O.[Na+] [SULFACETAMIDE SODIUM] | 0.002362
CC(C)(C)C(=O)OCOC(=O)[C@@H]1N2C(=O)[C@@H](NC(=O)[C@H](N)c3ccccc3)[C@H]2SC1(C)C [PIVAMPICILLIN] | 0.3125
CC[C@H]1OC(=O)[C@H](C)[C@@H](O[C@H]2C[C@@](C)(OC)[C@@H](O)[C@H](C)O2)[C@H](C)[C@@H](O[C@@H]2O[C@H](C)C[C@H](N(C)C)[C@H]2O)[C@](C)(O)C[C@@H](C)[C@@H]2N[C@@H](COCCOC)O[C@H]([C@H]2C)[C@]1(C)O [DIRITHROMYCIN] | 0.105
O=C1Nc2ccc(Cl)cc2[C@@](C#CC2CC2)(C(F)(F)F)O1 [EFAVIRENZ] | -0.107
C=CC[C@]1(O)CC[C@H]2[C@@H]3CCC4=CC(=O)CCC4=C3C=C[C@@]21C [ALTRENOGEST] | 0.8504
CN(C)CCCSC(=N)N.Cl.Cl | 1.382
CC(=O)[C@H]1CC[C@H]2[C@@H]3CCC4=CC(=O)CC[C@]4(C)[C@H]3CC[C@]12C [PROGESTERONE] | 0.4087
CS(=O)(=O)O.Cc1ccc2c(c1)c1c3n2CCNC3CCC1 (stereo not given) | 0.5995
COc1cc(NC(C)CCCN)c2ncccc2c1.O=P(O)(O)O.O=P(O)(O)O (stereo not given) [PRIMAQUINE PHOSPHATE] | 0.6817
CC[C@H](C)C(=O)O[C@H]1C[C@@H](C)C=C2C=C[C@H](C)[C@H](CC[C@@H]3C[C@@H](O)CC(=O)O3)[C@H]21 [LOVASTATIN] | -0.07572
CC(=O)[C@H]1CC[C@H]2[C@@H]3CC[C@H]4C[C@H](O)CC[C@]4(C)[C@H]3C(=O)C[C@]12C [ALFAXALONE] | 0.7131
CN(C)C(=N)NC(=N)N.Cl [METFORMIN HYDROCHLORIDE] | 0.00269
CC(=O)N[C@@H](CC(=O)O)C(=O)N[C@@H](CCC(=O)O)C(=O)O [ISOSPAGLUMIC ACID] | 0.8884
CC(C)NNC(=O)c1ccncc1.O=P(O)(O)O [IPRONIAZID PHOSPHATE] | 0.02671
CO/N=C(\C(=O)N[C@@H]1C(=O)N2C(C(=O)OC(C)OC(C)=O)=C(COC(N)=O)CS[C@H]12)c1ccco1 (stereo not given in full) [CEFUROXIME AXETIL] | 0.1456
O=C(O[C@H]1C[N+]2(CCCOc3ccccc3)CCC1CC2)C(O)(c1cccs1)c1cccs1.[Br-] [ACLIDINIUM BROMIDE] | 0.1807
COCCc1ccc(OCC(O)CNC(C)C)cc1.COCCc1ccc(OCC(O)CNC(C)C)cc1.O=C(O)C(O)C(O)C(=O)O (stereo not given) [METOPROLOL TARTRATE] | 0.03331
CCOC(=O)C1=C[C@@H](OC(CC)CC)[C@H](NC(C)=O)[C@@H](N)C1.O=P(O)(O)O [OSELTAMIVIR PHOSPHATE] | -0.01747
Nc1ncnc2c1ncn2[C@@H]1O[C@H](COP(=O)(O)O)[C@@H](O)[C@H]1O.O | 0.1161
